These results are taken from PubChem BioAssay AID720518 (National Center for Advancing Translational Sciences (NCATS), 2013).

Records with an inconclusive call do not appear. A call without a number means that no potency is given here. Calls of active or inactive are those of the source. Calls follow the shape of the full dose curve.

The assay can be described thus: qHTS for Inhibitors of Cell Surface uPA Generation: Wild-type Protective Antigen (WT-PrAg) Counterscreen for Cherry-picked Compounds. The note with it: cells, WT protective antigen toxicity counterscreen; series mostly up to 115 µM. Background: Quantitative high-throughput screening tests each substance at several concentrations.
Regarding `CCC(C)C(NC(=O)c1ccccc1)C(=O)Nc1ccc(S(=O)(=O)Nc2cc(C)nc(C)n2)cc1` (stereo not given), the Potency entry is “inactive”. With `CC(C)N1CCc2c(sc(NC(=O)Cc3ccccc3)c2C(N)=O)C1`, the Potency entry was “inactive”. Then `CCC(C)Sc1nnc(NS(=O)(=O)Cc2ccccc2)s1` (stereo not given), with “inactive”. Consider `O=C(c1ccc(NC(=S)NCc2ccc(Cl)cc2)cc1)N1CCCCC1`, for which the Potency result was “inactive”. As to `CN1CC[C@]23c4ccccc4N[C@H]1[C@]21CCN(C)[C@H]3Nc2ccccc21`, the Potency result is “inactive”. The same measure for `Fc1ccc(CNc2ccccn2)cc1`: “inactive”. Then `CC1=CC(C)C(C[N+]2(C)CCCCC2)C(C)C1` (stereo not given), with “inactive”. Take `C=CCOC(=O)C1=C[C@@H](c2coc3ccccc3c2=O)C[C@@H](OCc2ccc(CO)cc2)O1`: the Potency entry is “inactive”.

Regarding `C=CCc1cc(S(=O)(=O)c2ccc(O)c(CC=C)c2)ccc1O`, the Potency result was “inactive”. For `Cc1ccc(C(=O)NNC(=O)CNc2cccc(Cl)c2)cc1`, the Potency result is “inactive”. Then `CC(NC(=O)NC1CCCCC1)C(c1cccs1)N1CCN(C)CC1` (stereo not given), with “inactive”; and `COc1cc(C(C)=O)ccc1OCc1cn(CC(=O)c2ccc(O)cc2)nn1`, with “inactive”. As to `CCOC(=O)c1c(C)oc2ccc(OC(=O)COc3c(F)c(F)c(F)c(F)c3F)cc12`, the Potency entry is “inactive”. Regarding `COc1ccc(/C=N/NC(=O)COc2ccc3ccccc3c2)c(C(=O)O)c1OC`, the Potency result was “inactive”. Then `CCN(C(=O)c1c(C)noc1C)c1c(N)n(Cc2ccccc2)c(=O)[nH]c1=O`, with “inactive”.

For `COc1ccccc1NNC(=O)C(O)(c1ccccc1OC)c1ccccc1OC`, the Potency result is “inactive”. The same measure for `COc1cccc(CN(C)C(=O)c2cc(S(=O)(=O)N3CCCC3)ccc2C)c1OC`: “inactive”; for `COc1cccc(NC(=S)NCc2ccc3c(c2)cc(C)n3C)c1`: “inactive”; for `O=S(=O)(NCCc1ccccc1F)c1cccc(S(=O)(=O)N2CCOCC2)c1`: “inactive”. With `CC1CCC(NC(=O)c2nn(C)c3c2CS(=O)(=O)c2ccccc2-3)CC1` (stereo not given), the Potency result is “inactive”. Turning to `Cc1ccc(-c2cc(C(=O)NCC3CCCO3)no2)cc1` (stereo not given), the Potency entry was “inactive”.

Take `CCc1nc(SCC(N)=O)c2c(=O)n(C)c(=O)n(C)c2n1`: the Potency result was “inactive”. With `Cc1cnc(CNC(=O)C2CCC(=O)N(CCc3cccc(F)c3)C2)[nH]1` (stereo not given), the Potency entry was “inactive”. Consider `Cc1ccc(NC(=O)c2ccc(=O)[nH]n2)cc1S(=O)(=O)Nc1ccccc1Cl`, for which the Potency entry is “inactive”. The same measure for `Cc1ccc(C(=O)NC(=S)Nc2ccc3[nH]c(=O)[nH]c3c2)c(C)c1`: “inactive”. As for `Cc1ccc(C2=NS(=O)(=O)N(C)C(C(=O)NC3CCCC3)=C2)cc1`, the Potency entry is “inactive”. As to `COc1ccc(-c2sc3ccccc3c2C#CCO)cc1`, the Potency result was “inactive”. Take `Cn1nc(N2CCN(S(=O)(=O)c3ccccc3)CC2)c(=O)n(C)c1=O`: the Potency entry was “inactive”. Regarding `Cc1ccc(Cl)cc1NC(=O)c1ccccc1OCC(=O)N1CCOCC1`, the Potency result was “inactive”. Then `O=C(NCCOc1ccc(F)cc1)C1CCN(S(=O)(=O)c2ccccc2)CC1`, with “inactive”; and `O=c1ccc(S(=O)(=O)N2CCCC2)c[nH]1`, with “inactive”; and `CSCC[C@H](NC(=O)[C@H](Cc1ccccc1)n1c(=O)[nH]c2ccccc2c1=O)C(=O)N1CCC[C@@H]1C(=O)O`, with “inactive”.

For `COCCOC(=O)C1=C(C)NC(=O)NC1c1cccc2ccccc12` (stereo not given), the Potency result is “inactive”. The same measure for `CCOc1ccc(OCC)c(NC(=O)c2ccc(CNc3c(N4CCCC4)c(=O)c3=O)cc2)c1`: “inactive”; for `CC(C)(C)S(=O)(=O)N1C[C@H]2CC/C=C\C/C(c3ccccc3)=C\2[C@@H]1CCO`: “inactive”.

Regarding `COc1ccc(CCN=c2c([N+](=O)[O-])nn(-c3cccc(C)c3)n2O)cc1OC`, the Potency result was “inactive”. The same measure for `CNC(=S)N1C2CCCC1CC(NC(=O)c1ccc(F)cc1)C2` (stereo not given): “inactive”; for `CCCCNC(=O)c1cc2c(-c3ccc(Cl)cc3)nn(C)c2s1`: “inactive”.

For the compound `OCC[C@@H]1C[C@H](O)[C@@H](O)[C@]2(OCCc3ccccc32)O1`, the Potency entry was “inactive”.

`O=C(CC1(O)C(=O)Nc2ccccc21)c1cccc(Br)c1` (stereo not given): the Potency entry is “inactive”.
